The full list was thinned out, with the strongest signals kept by preference.
Assays:
Test in all cases: glycan array binding signal (z-score within array); higher = stronger binding
Conditions in all cases: glycan notation: IUPAC condensed, linker removed
[1] = target: Fuc(a1-2)Gal(b1-3)GalNAc(b1-3)Gal(a1-4)Gal(b1-4)Glc
Summary of the method: (§1)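 The binding signal is a Z-score computed within each array. Data were drawn from 3228 arrays in the Consortium for Functional Glycomics database, restricted to those with a known protein sequence. Scores were averaged over arrays of the same protein sequence at different concentrations or buffers, and over linkers, and negative values can be taken as non-binding.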

[2] = target: Fuc(a1-2)Gal(b1-3)GlcNAc6S
Summary of the method: as §1

[3] = target: Fuc(a1-2)Gal(b1-3)[Fuc(a1-4)]GlcNAc
Summary of the method: as §1

[4] = target: Fuc(a1-2)Gal(b1-3)[Fuc(a1-4)]GlcNAc(b1-3)[Gal(b1-4)GlcNAc(b1-6)]Gal(b1-4)Glc
Summary of the method: as §1

[5] = target: Fuc(a1-2)Gal(b1-4)GlcNAc(b1-2)Man(a1-3)[Fuc(a1-2)Gal(b1-4)GlcNAc(b1-2)Man(a1-6)]Man(b1-4)GlcNAc(b1-4)GlcNAc
Summary of the method: as §1

[6] = target: Fuc(a1-2)Gal(b1-4)[Fuc(a1-3)]GlcNAc(b1-3)GalNAc
Summary of the method: as §1

[7] = target: Fuc(a1-2)Gal3S(b1-4)GlcNAc
Summary of the method: as §1

[8] = target: Fuc(a1-2)[Gal(a1-3)]Gal(b1-3)GalNAc(b1-3)Gal(a1-4)Gal(b1-4)Glc
Summary of the method: as §1

[9] = target: Fuc(a1-2)[Gal(a1-3)]Gal(b1-4)GlcNAc(b1-2)Man(a1-3)[Fuc(a1-2)[Gal(a1-3)]Gal(b1-4)GlcNAc(b1-2)Man(a1-6)]Man(b1-4)GlcNAc(b1-4)GlcNAc
Summary of the method: as §1

[10] = target: Fuc(a1-2)[GalNAc(a1-3)]Gal(b1-4)GlcNAc(b1-2)Man(a1-3)[Fuc(a1-2)[GalNAc(a1-3)]Gal(b1-4)GlcNAc(b1-2)Man(a1-6)]Man(b1-4)GlcNAc(b1-4)GlcNAc
Summary of the method: as §1

[11] = target: Fuc(a1-3)[Gal(b1-4)]GlcNAc(b1-6)GalNAc
Summary of the method: as §1

[12] = target: Gal(a1-3)Gal(b1-4)GlcNAc(b1-2)Man(a1-3)[Gal(a1-3)Gal(b1-4)GlcNAc(b1-2)Man(a1-6)]Man(b1-4)GlcNAc(b1-4)GlcNAc
Summary of the method: as §1

[13] = target: Gal(a1-3)[Gal(a1-4)]Gal(b1-4)GlcNAc
Summary of the method: as §1

[14] = target: Gal(a1-4)Gal(b1-3)GlcNAc(b1-2)Man(a1-3)[Gal(a1-4)Gal(b1-3)GlcNAc(b1-2)Man(a1-6)]Man(b1-4)GlcNAc(b1-4)GlcNAc
Summary of the method: as §1

Gal(b1-4)Gal = target: Gal(b1-4)Gal
Summary of the method: as §1

[15] = target: Gal(b1-4)GlcNAc(b1-2)[Gal(b1-4)GlcNAc(b1-4)]Man(a1-3)[GlcNAc(b1-4)][Gal(b1-4)GlcNAc(b1-2)Man(a1-6)]Man(b1-4)GlcNAc(b1-4)GlcNAc
Summary of the method: as §1

[16] = target: Gal(b1-4)GlcNAc(b1-3)Gal(b1-3)GalNAc
Summary of the method: as §1

[17] = target: Gal(b1-4)GlcNAc(b1-3)Gal(b1-4)Glc
Summary of the method: as §1

[18] = target: Gal(b1-4)GlcNAc(b1-3)Gal(b1-4)GlcNAc(b1-2)Man(a1-3)[Gal(b1-4)GlcNAc(b1-3)Gal(b1-4)GlcNAc(b1-2)Man(a1-6)]Man(b1-4)GlcNAc(b1-4)[Fuc(a1-6)]GlcNAc
Summary of the method: as §1

[19] = target: Gal(b1-4)GlcNAc(b1-3)Gal(b1-4)GlcNAc(b1-3)Gal(b1-4)GlcNAc(b1-2)Man(a1-3)[Gal(b1-4)GlcNAc(b1-3)Gal(b1-4)GlcNAc(b1-3)Gal(b1-4)GlcNAc(b1-2)Man(a1-6)]Man(b1-4)GlcNAc(b1-4)GlcNAc
Summary of the method: as §1

[20] = target: Gal(b1-4)GlcNAc(b1-3)Gal(b1-4)GlcNAc(b1-3)Gal(b1-4)GlcNAc(b1-3)Gal(b1-4)GlcNAc(b1-3)Gal(b1-4)GlcNAc(b1-2)[Gal(b1-4)GlcNAc(b1-3)Gal(b1-4)GlcNAc(b1-3)Gal(b1-4)GlcNAc(b1-3)Gal(b1-4)GlcNAc(b1-3)Gal(b1-4)GlcNAc(b1-6)]Man(a1-6)[Gal(b1-4)GlcNAc(b1-3)Gal(b1-4)GlcNAc(b1-3)Gal(b1-4)GlcNAc(b1-3)Gal(b1-4)GlcNAc(b1-3)Gal(b1-4)GlcNAc(b1-2)Man(a1-3)]Man(b1-4)GlcNAc(b1-4)[Fuc(a1-6)]GlcNAc
Summary of the method: as §1

[21] = target: Gal(b1-4)GlcNAc(b1-3)GalNAc
Summary of the method: as §1

[22] = target: Gal(b1-4)GlcNAc(b1-6)[Gal(b1-3)]GalNAc
Summary of the method: as §1

Gal4S6S(b1-4)GlcNAc = target: Gal4S6S(b1-4)GlcNAc
Summary of the method: as §1

GalNAc(a1-3)Gal = target: GalNAc(a1-3)Gal
Summary of the method: as §1

GlcNAc(b1-3)Fuc = target: GlcNAc(b1-3)Fuc
Summary of the method: as §1

[23] = target: GlcNAc(b1-3)Gal(b1-4)GlcNAc(b1-3)Gal(b1-4)GlcNAc
Summary of the method: as §1

[24] = target: GlcNAc(b1-3)[GlcNAc(b1-4)][GlcNAc(b1-6)]GlcNAc
Summary of the method: as §1

[25] = target: GlcNAc(b1-4)Gal(b1-4)GlcNAc
Summary of the method: as §1

GlcNAc(b1-4)GlcNAc = target: GlcNAc(b1-4)GlcNAc
Summary of the method: as §1

[26] = target: GlcNAc(b1-4)GlcNAc(b1-4)GlcNAc
Summary of the method: as §1

Kdn(a2-3)Gal(b1-4)GlcNAc = target: Kdn(a2-3)Gal(b1-4)GlcNAc
Summary of the method: as §1

[27] = target: Man(a1-3)[Man(a1-6)]Man(b1-4)GlcNAc(b1-4)GlcNAc
Summary of the method: as §1

MurNAc(b1-4)GlcNAc = target: MurNAc(b1-4)GlcNAc
Summary of the method: as §1

[28] = target: Neu5Ac(a2-3)Gal(b1-3)GalNAc
Summary of the method: as §1

[29] = target: Neu5Ac(a2-3)Gal(b1-3)GlcNAc(b1-2)Man
Summary of the method: as §1

[30] = target: Neu5Ac(a2-3)Gal(b1-3)GlcNAc(b1-2)Man(a1-3)[GlcNAc(b1-4)][Neu5Ac(a2-3)Gal(b1-3)GlcNAc(b1-2)Man(a1-6)]Man(b1-4)GlcNAc(b1-4)GlcNAc
Summary of the method: as §1

[31] = target: Neu5Ac(a2-3)Gal(b1-3)[Fuc(a1-4)]GlcNAc
Summary of the method: as §1

[32] = target: Neu5Ac(a2-3)Gal(b1-3)[Fuc(a1-4)]GlcNAc(b1-3)Gal(b1-4)[Fuc(a1-3)]GlcNAc
Summary of the method: as §1

[33] = target: Neu5Ac(a2-3)Gal(b1-3)[GlcNAc(b1-6)]GalNAc
Summary of the method: as §1

[34] = target: Neu5Ac(a2-3)Gal(b1-4)GlcNAc(b1-2)Man
Summary of the method: as §1

[35] = target: Neu5Ac(a2-3)Gal(b1-4)GlcNAc(b1-3)Gal
Summary of the method: as §1

[36] = target: Neu5Ac(a2-3)Gal(b1-4)GlcNAc(b1-3)Gal(b1-4)GlcNAc
Summary of the method: as §1

[37] = target: Neu5Ac(a2-3)Gal(b1-4)[Fuc(a1-3)]GlcNAc(b1-6)[Gal(b1-3)]GalNAc
Summary of the method: as §1

[38] = target: Neu5Ac(a2-6)Gal(b1-4)GlcNAc(b1-2)Man(a1-3)[Gal(b1-4)GlcNAc(b1-2)Man(a1-6)]Man(b1-4)GlcNAc(b1-4)GlcNAc
Summary of the method: as §1

[39] = target: Neu5Ac(a2-6)Gal(b1-4)GlcNAc(b1-2)Man(a1-3)[GlcNAc(b1-2)Man(a1-6)]Man(b1-4)GlcNAc(b1-4)GlcNAc
Summary of the method: as §1

[40] = target: Neu5Ac(a2-6)Gal(b1-4)GlcNAc(b1-2)Man(a1-3)[Neu5Ac(a2-6)Gal(b1-4)GlcNAc(b1-2)Man(a1-6)]Man(b1-4)GlcNAc(b1-4)GlcNAc
Summary of the method: as §1

[41] = target: Neu5Ac(a2-6)Gal(b1-4)GlcNAc(b1-3)Gal(b1-4)GlcNAc(b1-2)Man(a1-3)[Neu5Ac(a2-6)Gal(b1-4)GlcNAc(b1-3)Gal(b1-4)GlcNAc(b1-2)Man(a1-6)]GalNAc
Summary of the method: as §1

[42] = target: Neu5Ac(b2-6)Gal(b1-4)GlcNAc
Summary of the method: as §1

[43] = target: Neu5Gc(a2-6)Gal(b1-4)GlcNAc
Summary of the method: as §1

[44] = target: Neu5Gc(a2-8)Neu5Gc(a2-3)Gal(b1-4)GlcNAc
Summary of the method: as §1

B1: LecRKVI.2 (protein)
chain: RTTTNFAFRGFNGNQSKIRIEGAAMIKPDGLLRLTDRKSNVTGTAFYHKPVRLLNRNSTNVTIRSFSTSFVFVIIPSSSSNKGFGFTFTLSPTPYRLNAGSAQYLGVFNKENNGDPRNHVFAVEFDTVQGSRDDNTDRIGNDIGLNYNSRTSDLQEPVVYYNNDDHNKKEDFQLESGNPIQALLEYDGATQMLNVTVYPARLGFKPTKPLISQHVPKLLEIVQEEMYVGFTASTGKGQSSAHYVMGWSFSSGGERPIADVLILSELPPPPPNKAKKEGLNS
glycan array binding signal (z-score) [1]: -0.133 | glycan array binding signal (z-score) [2]: -0.436 | glycan array binding signal (z-score) [3]: -0.312 | glycan array binding signal (z-score) [4]: -0.205 | glycan array binding signal (z-score) [5]: 3.27 | glycan array binding signal (z-score) [6]: 4.76 | glycan array binding signal (z-score) [7]: -0.468 | glycan array binding signal (z-score) [8]: -0.403 | glycan array binding signal (z-score) [9]: 0.276 | glycan array binding signal (z-score) [10]: 4.57 | glycan array binding signal (z-score) [11]: 3.86 | glycan array binding signal (z-score) [12]: 3.09 | glycan array binding signal (z-score) [13]: -0.211 | glycan array binding signal (z-score) [14]: 5.85 | glycan array binding signal (z-score) (Gal(b1-4)Gal): -0.396 | glycan array binding signal (z-score) [15]: -0.319 | glycan array binding signal (z-score) [16]: -0.047 | glycan array binding signal (z-score) [17]: -0.296 | glycan array binding signal (z-score) [18]: 3.44 | glycan array binding signal (z-score) [19]: 6.91 | glycan array binding signal (z-score) [20]: 0.566 | glycan array binding signal (z-score) [21]: -0.373 | glycan array binding signal (z-score) [22]: 1.83 | glycan array binding signal (z-score) (Gal4S6S(b1-4)GlcNAc): -0.352 | glycan array binding signal (z-score) (GalNAc(a1-3)Gal): 3.89 | glycan array binding signal (z-score) (GlcNAc(b1-3)Fuc): -0.233 | glycan array binding signal (z-score) [23]: -0.415 | glycan array binding signal (z-score) [24]: -0.429 | glycan array binding signal (z-score) [25]: -0.256 | glycan array binding signal (z-score) (GlcNAc(b1-4)GlcNAc): -0.232 | glycan array binding signal (z-score) [26]: -0.408 | glycan array binding signal (z-score) (Kdn(a2-3)Gal(b1-4)GlcNAc): -0.49 | glycan array binding signal (z-score) [27]: -0.376 | glycan array binding signal (z-score) (MurNAc(b1-4)GlcNAc): -0.279 | glycan array binding signal (z-score) [28]: -0.423 | glycan array binding signal (z-score) [29]: -0.335 | glycan array binding signal (z-score) [30]: -0.407 | glycan array binding signal (z-score) [31]: -0.318 | glycan array binding signal (z-score) [32]: -0.388 | glycan array binding signal (z-score) [33]: -0.402 | glycan array binding signal (z-score) [34]: -0.25 | glycan array binding signal (z-score) [35]: -0.323 | glycan array binding signal (z-score) [36]: -0.162 | glycan array binding signal (z-score) [37]: 3.09 | glycan array binding signal (z-score) [38]: 0.37 | glycan array binding signal (z-score) [39]: -0.274 | glycan array binding signal (z-score) [40]: 0.07 | glycan array binding signal (z-score) [41]: 3.81 | glycan array binding signal (z-score) [42]: -0.393 | glycan array binding signal (z-score) [43]: -0.356 | glycan array binding signal (z-score) [44]: -0.395

— the supplement of paper PMC8728848
